# High-throughput results: PubChem BioAssay, National Center for Advancing Translational Sciences (NCATS)
# FLuc counter = qHTS profiling assay for firefly luciferase inhibitor/activator using purifed enzyme and Km concentrations of substrates (counterscreen for miR-21 project). Luciferin 4-monooxygenase (Photinus pyralis), P08659. purified FLuc, Km substrates, luminescence inhibition. Potency, µM (series often up to 57.5 µM), actives largely listed as inhibitors. 360,000 tested, 6.9% active; note: nearly all actives have a fitted effect of over 55% in size
# Target sequence (P08659 whole entry, looked up): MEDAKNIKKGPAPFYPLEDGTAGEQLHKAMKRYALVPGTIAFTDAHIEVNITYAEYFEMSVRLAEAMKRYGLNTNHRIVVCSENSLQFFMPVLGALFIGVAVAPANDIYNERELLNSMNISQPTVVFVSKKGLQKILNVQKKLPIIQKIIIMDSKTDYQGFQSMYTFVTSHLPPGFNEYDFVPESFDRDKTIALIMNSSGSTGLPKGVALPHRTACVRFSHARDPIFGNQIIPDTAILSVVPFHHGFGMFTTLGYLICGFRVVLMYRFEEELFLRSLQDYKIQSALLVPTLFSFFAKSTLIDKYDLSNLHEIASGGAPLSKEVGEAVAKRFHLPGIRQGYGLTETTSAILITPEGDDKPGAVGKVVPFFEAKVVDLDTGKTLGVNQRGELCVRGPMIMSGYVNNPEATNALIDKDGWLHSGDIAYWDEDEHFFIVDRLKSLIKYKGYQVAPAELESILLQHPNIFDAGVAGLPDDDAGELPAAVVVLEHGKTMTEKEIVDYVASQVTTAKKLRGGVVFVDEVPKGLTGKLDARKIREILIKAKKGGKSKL
#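 Purified P. pyralis luciferase (10nM final) with 10uM D-luciferin and 10uM ATP (Km levels) in 50mM Tris acetate pH 7.5, 10mM Mg acetate, 0.01% Tween-20, 0.05% BSA; qHTS 6-point titration, ~60 µM downward; luminescence read.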
# Rab9 prom act = qHTS Assay for Rab9 Promoter Activators; Huh7 Rab9 promoter-luciferase reporter, luminescence, 24 h; Potency, µM (titrated, usually from 9.22 µM), actives largely listed as activators; 320,000 tested, 2.8% active; AID 485297, 2010; note: nearly all actives have a fitted effect of over 60% in size
#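 Using Huh7 cells stably transfected with Rab9 promoter–luciferase, compounds were incubated 24 h at 37 °C, 5% CO2; luciferase luminescence was read 10 min after reagent addition.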
# SMN2 splice up = qHTS Assay for Enhancers of SMN2 Splice Variant Expression. 210,000 tested, 2.8% active. HEK293 SMN2-luciferase splicing reporter, luminescence, 30-36 h. Potency, µM (top dose mostly 46.1 µM), actives largely listed as activators; note: nearly all actives have a fitted effect of over 55% in size
#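 qHTS luciferase splicing reporter: luminescence rises when SMN2 exon 7 is included in transfected HEK293 cells. Compound exposure lasted 30-36 h at 37C, with 4.5 mM final sodium butyrate as control, followed by a ONE-Glo read.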
# ELG1 genotoxic = qHTS screen for small molecules that induce genotoxicity in human embryonic kidney (HEK293T) cells expressing luciferase-tagged ELG1; HEK293T ELG1-luciferase reporter, luminescence, 16 h; Potency, µM (series often up to 46 µM), actives largely listed as activators; 330,000 tested, 1.3% active; note: nearly all actives have a fitted effect of over 60% in size
#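 16 hr compound incubation (37 °C, 5% CO2) of HEK293T cells carrying luciferase-tagged ELG1; luciferase then measured by ONE-Glo luminescence after 30 min at RT.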
# Luc counter = Counterscreen for Luciferase (Kinase-Glo TM) Inhibition; Kinase-Glo luciferase, ATP luminescence, 8 min; Potency, µM (highest dose often 38.3 µM), actives largely listed as inhibitors; 200,000 tested, 0.28% active; note: nearly all actives have a fitted effect of over 60% in size
#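 Compound is pinned into ATP-containing buffer (10 uM ATP, imidazole pH 7.2, 7 mM MgCl2). Kinase-Glo luciferase reagent is then added. Light output is recorded following an 8-min room-temperature incubation.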
# NPC1 promoter act = qHTS Assay for NPC1 Promoter Activators. Huh7 NPC1 promoter luciferase reporter, 24 h. 320,000 tested, 2.4% active. Potency, µM (titrated, usually from 9.22 µM), actives largely listed as activators. AID 485313, 2010; note: nearly all actives have a fitted effect of over 60% in size
#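 Stably transfected Huh7 (NPC1 promoter→luciferase), 1500 cells/well in Opti-MEM + 10% FBS, 2 h settle, then compound 24 h at 37 °C. Luminescence after 10 min with Amplite reagent.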
# A number is an active result; - = inactive; ? = inconclusive; . = no result shown; [ ] = remark or other dose. Rows were chosen to be rich in hits. Some 7.3% of all compounds tested hit in one or more screens of this group. Calls come from the whole dose curve; as a rule, active = well fitted curve in the direction sought with a large enough effect; inconclusive = small, poorly fitted or top-dose-only effect, or another doubt; inactive = no such curve, though single readings can be large; an effect the other way counts as inactive or inconclusive.
SMILES,FLuc counter,Rab9 prom act,SMN2 splice up,ELG1 genotoxic,Luc counter,NPC1 promoter act
CC(C)CN1C(=O)c2ccc(C(=O)Nc3ccc(OCC(=O)O)cc3)cc2C1=O,6.7µM,-,.,-,.,-
O=C(NC(=S)NCc1ccccc1)c1ccc(Br)o1,-,-,.,-,.,-
C(=C\c1ccccc1)/CSc1nnc(-c2cccnc2)o1,-,-,-,-,-,-
CCOc1ccc(NC(=O)Nc2ccc3snnc3c2)cc1,-,.,-,.,.,.
Cc1ccc(-c2csc(NC(=O)CN3CCOCC3)n2)cc1,-,-,.,-,.,-
C/C(=N/OC(=O)c1ccc(C)cc1)C(=O)c1ccc(Br)cc1,-,-,.,-,.,-
Cc1ccc(S(=O)(=O)NCc2ccccc2)cc1C(=O)N1CC(C)CC(C)C1 (centres undefined),-,-,.,-,.,-
CN1CCCN(C(=O)c2ccccc2Cl)CC1,-,-,.,-,.,-
Brc1ccc(-c2nc(N/N=C/c3cccnc3)c3ccccc3n2)cc1,0.21µM,2.5µM,13µM,?,7.1µM,2.8µM
Nc1n[nH]c(N)c1N=Nc1cccc(C(F)(F)F)c1,-,-,.,-,.,-
O=C(Nc1sc2c(c1C(=O)O)CCCCC2)c1cccnc1,17µM,-,.,-,.,-
Oc1ccc(N=Nc2ccc(Br)cc2)c(O)c1,4.8µM,?,.,?,.,?
COc1ccc(/C=C/C(=O)NC(=S)Nc2ccc(S(=O)(=O)Nc3cc(OC)ncn3)cc2)cc1,15µM,-,-,-,-,-
Cc1cccnc1NC1OC(=O)c2ccccc21 (centres undefined),-,-,-,-,-,-
Cc1ccc(-c2csc(NC(=O)N3CCOCC3)n2)cc1,26.9µM,-,-,?,-,-
NC(=O)c1sc2nc(-c3ccccc3)ccc2c1N,2.13µM,3.16µM,.,?,.,1.78µM
Nc1nn(-c2ccccc2)c(N)c1N=Nc1ccccc1,3µM,?,8.9µM,15µM,-,?
NC1=C(c2ccc([N+](=O)[O-])cc2)C(=O)CO1,-,-,-,-,-,-
O=C(Nc1ccc(Cc2ccncc2)cc1)c1ccc(Br)o1,?,-,-,-,-,-
O=C(Nc1nnc(C2CCCO2)s1)c1ccc(Br)cc1 (centres undefined),?,?,-,?,-,3.5µM
Nc1c(C(=O)Nc2ccc(Br)cc2)sc2nc(-c3ccco3)ccc12,?,-,-,-,-,-
COc1cc(C(=O)NCc2cn3ccccc3n2)cc(OC)c1OC,-,-,-,-,-,-
Cc1cc(C(=O)COc2cccnc2[N+](=O)[O-])c(C)n1-c1ccccc1,2.7µM,-,-,-,-,-
c1ccc(-c2nc(NCc3ccco3)c3ccccc3n2)nc1,-,-,-,-,-,-
c1cncc(-c2nc3c(ccc4ccccc43)[nH]2)c1,10.7µM,?,-,-,-,?
SMILES,FLuc counter,Rab9 prom act,SMN2 splice up,ELG1 genotoxic,Luc counter,NPC1 promoter act
O=C(CN1C(=O)c2ccccc2C1=O)OCc1nc2ccsc2c(=O)[nH]1,-,-,.,-,.,-
Cc1ccc(CNc2ncnc3c2cnn3-c2ccccc2)cc1,-,-,-,-,-,-
CCCn1c(/N=C/c2ccccc2O)nc2ccccc21,-,-,-,-,-,-
CSCC(=O)N1CCCC(CNC(=O)c2ccc(-c3ccccc3)cc2)C1 (centres undefined),21.3µM,-,.,-,-,-
O=c1c2c(nc3cc(-c4ccccc4)[nH]n13)CCC2,6µM,?,11µM,?,?,2.8µM
O=C(Nc1cc(-c2ccccc2)[nH]n1)c1ccccc1F,8.5µM,1.4µM,.,?,.,1.8µM
CC(=O)c1cnn(-c2ccccc2)c1C,-,-,-,-,-,-
CCCOc1cccc(NC(=O)c2c(-c3ccccc3)noc2C)c1,-,-,-,-,-,-
O=C(O)c1ccc(-c2nc(-c3ccccc3)c(-c3cccs3)[nH]2)cc1,?,-,.,-,.,-
CN(C)/C=C/C(=O)c1cnc(-c2ccccn2)s1,?,1.6µM,11µM,-,-,3.2µM
CCn1c(Cc2ccccc2)nnc1SCC(=O)Nc1ccc(N2CCOCC2)c(Cl)c1,15µM,-,-,-,-,-
COc1cc2c(cc1OC)CN(C(=S)Nc1ccc(Cl)cc1)CC2,-,-,.,-,.,-
COc1ccc2nc(/C=N/NC(=O)CCNC(=O)OC(C)(C)C)ccc2c1,13.5µM,?,.,-,.,?
O[C@@H]1COC(Nc2ccc(N=Nc3ccccc3)cc2)C[C@@H]1O (some centres undefined),0.34µM,3.2µM,.,?,.,?
CCc1nnc(NC(=O)CSCc2cc(=O)c3ccc(C)cc3[nH]2)s1,-,.,.,.,.,.
COc1ccc(C2C(C(=O)Nc3cc(C)on3)c3ccccc3C(=O)N2C)cc1OC (centres undefined),-,-,.,-,.,-
Cc1cc(Cl)ccc1OCC(=O)Nc1cccnc1,13.5µM,-,.,?,.,-
COc1ccc(NC(=O)c2ccccc2)cc1,?,1.78µM,.,?,.,3.55µM
N=c1oc2cc(O)ccc2cc1C(=O)Nc1ccc(F)cc1,2.7µM,3.5µM,.,?,.,?
COc1ccc(C(=O)/C=C/Nc2cc(C)on2)cc1,6µM,2.5µM,-,6.5µM,-,2.2µM
COc1ccc2[nH]c3c(c2c1)CCn1c-3nc2ccccc2c1=O,0.48µM,0.25µM,1.6µM,?,-,0.2µM
CCCOc1ccc(-c2nnc(-c3ccncc3)o2)cc1,4.8µM,?,?,2.1µM,-,3.5µM
COc1cccc(-c2ncc3ccccn23)c1,8.49µM,2.82µM,14.1µM,?,-,3.98µM
CCCc1cc(C(=O)Nc2ccc(C(C)=O)cc2)no1,?,-,-,?,-,-
Cc1ccc([N+](=O)[O-])cc1-c1ccc(/C=N/NC(=O)CN2CCOCC2)o1,-,-,.,-,.,-
SMILES,FLuc counter,Rab9 prom act,SMN2 splice up,ELG1 genotoxic,Luc counter,NPC1 promoter act
O=C(c1ncc[nH]1)c1ccccc1Cl,-,-,.,-,.,-
O=c1cc(-c2ccccc2O)oc2cc(O)ccc12,.,.,25µM,.,-,.
C[C@H]1C(=O)N(C)CCN1C(=O)c1ccccc1OC1CCN(S(C)(=O)=O)CC1,-,-,.,-,-,-
COc1ccc(NC(=O)c2cc3c(=O)n(C)c4ccccc4c3s2)cc1Cl,-,.,-,.,.,.
COC(=O)c1ccc(COc2cc(C)ccc2C)o1,11µM,-,.,?,.,-
CCOC(=O)c1cnn(C(=O)c2ccccc2)c1N,19µM,-,-,-,-,-
